Measurements taken from PubChem BioAssay (NCI).
About 79,000 compounds went through this panel and 15% of them were active in at least one assay; those are over-represented in the sample as a whole. A number with no mark means an inactive call. The source made the active and inactive calls. Cut-off read from the data, not from the text of the source: active = growth inhibition above about 70%; inactive = the rest.

Assay: NCI Yeast Anticancer Drug Screen. Data for the mec2-1 strain (AID 157)
Settings: S. cerevisiae mec2-1 strain, at 5.0 µM (retest, dose inferred, filed as 0.5), stronger effect = higher value
Method: Growth inhibition of yeast strains with defined genetic alterations is measured as a screen for potential anti-cancer activity. Selected strains with alterations in DNA damage repair or cell cycle control were exposed to compounds and growth inhibition was measured relative to vehicle treated controls. The strain used in this assay is mec2-1

Row | SMILES | growth inhibition
1 | C[CH2][Sn]([O][Sn]([Cl])([CH2]C)[c]1ccccc1)[c]1ccccc1 (stereo not given) | 18%
2 | O=C(N/N=C/c1cc(Br)cc(Br)c1[O-])c1ccccc1O.O=C(N/N=C/c1cc(Br)cc(Br)c1[O-])c1ccccc1O.[Zn+2] | 96% (active)
3 | N#CSCC(=O)O (tested in a mixture with another compound) | 2%
4 | C=CCc1cc(Cl)ccc1OC(=O)N(C)C | 5%
5 | CCOC(=O)[C]1([Pb]([CH3])([CH3])[CH3])N=NC(C(=O)OC)=C1C(=O)OC (stereo not given) | -1%
6 | N#CC(C#N)=Cc1c(O)ccc2ccccc12 | -2%
7 | COc1ccc([As](O[As](c2ccc(OC)cc2)c2ccc(OC)cc2)c2ccc(OC)cc2)cc1 | 100% (active)
8 | C/C(=C\c1ccccc1)[N+](=O)[O-] | 26%

Same assay, conditions: S. cerevisiae mec2-1 strain, at 50.0 µM (retest, dose inferred, filed as 5.0), stronger effect = higher value

Row | SMILES | growth inhibition
9 | C[CH2][Sn]([O][Sn]([Cl])([CH2]C)[c]1ccccc1)[c]1ccccc1 (stereo not given) | 98% (active)
10 | O=C(N/N=C/c1cc(Br)cc(Br)c1[O-])c1ccccc1O.O=C(N/N=C/c1cc(Br)cc(Br)c1[O-])c1ccccc1O.[Zn+2] | 96% (active)
11 | N#CSCC(=O)O (tested in a mixture with another compound) | 4%
12 | C=CCc1cc(Cl)ccc1OC(=O)N(C)C | -4%
13 | CCOC(=O)[C]1([Pb]([CH3])([CH3])[CH3])N=NC(C(=O)OC)=C1C(=O)OC (stereo not given) | -14%
14 | N#CC(C#N)=Cc1c(O)ccc2ccccc12 | 45%
15 | COc1ccc([As](O[As](c2ccc(OC)cc2)c2ccc(OC)cc2)c2ccc(OC)cc2)cc1 | 100% (active)
16 | C/C(=C\c1ccccc1)[N+](=O)[O-] | 100% (active)

Same assay, conditions: S. cerevisiae mec2-1 strain, at 50.0 µM, stronger effect = higher value

Row | SMILES | growth inhibition
17 | C[CH2][Sn]([O][Sn]([Cl])([CH2]C)[c]1ccccc1)[c]1ccccc1 (stereo not given) | 73.2% (active)
18 | CCOP(=O)(OCC)/C(C#N)=C/c1ccc(C#N)cc1 | 15.8%
19 | CCOc1ccc([N+](=O)[O-])cc1CNCCBr | -1.3%
20 | COc1ccc(C=O)cc1 | -10.2%
21 | O=C(N/N=C/c1cc(Br)cc(Br)c1[O-])c1ccccc1O.O=C(N/N=C/c1cc(Br)cc(Br)c1[O-])c1ccccc1O.[Zn+2] | 90.7% (active)
22 | COc1cc2c(c(Oc3ccc(C)cc3)c1)CN(C)CC2 | 19.3%
23 | CCCCC(CC)C(=O)O.[Sn] (stereo not given) | -9.1%
24 | N#CSCC(=O)O (tested in a mixture with another compound) | 7.4%
25 | NC1=NC(=O)C(c2ccccc2)(c2ccccc2)O1 | -8.6%
26 | O=[N+]([O-])O.[Ce] | 3.35%
27 | CC(=O)c1ccc([As](=O)(O)O)cc1 | -20.4%
28 | CC[As](CC)SCC1OC(OC(C)=O)C(OC(C)=O)C(OC(C)=O)C1OC(C)=O (stereo not given) | 98.5% (active)
29 | CCC(C)(C)OC(=O)CCl | 1.25%
30 | O=C(COc1ccc(Cl)c(Cl)c1)NCCc1cc[n+](Cc2ccc(Cl)cc2S(=O)(=O)F)cc1 | 5.4%
31 | CN1CCC2CC(=O)NC1(C)C2(C)C (stereo not given) | 2.05%
32 | C=CCc1cc(Cl)ccc1OC(=O)N(C)C | 3.45%
33 | CCOC(=O)[C]1([Pb]([CH3])([CH3])[CH3])N=NC(C(=O)OC)=C1C(=O)OC (stereo not given) | -2.15%
34 | CCOC(=O)C1C(=O)C(=O)N2CCc3c([nH]c4ccccc34)C12 (stereo not given) | 7.55%
35 | CNC(=O)Oc1cccc(N=CN(C)C)c1 | 1.05%
36 | CCOC(=O)C(=O)CC(=O)[C@H]1CC[C@H]2[C@@H]3CC[C@@H]4C[C@H](O)CC[C@]4(C)[C@H]3C(=O)C[C@]12C | 15.3%
37 | N#CC(C#N)=Cc1c(O)ccc2ccccc12 | 51.3%
38 | COc1ccc([As](O[As](c2ccc(OC)cc2)c2ccc(OC)cc2)c2ccc(OC)cc2)cc1 | 99.6% (active)
39 | O=[As](O)(O)c1ccc2nc3cc([As](=O)(O)O)ccc3nc2c1 | -3%
40 | C/C(=C\c1ccccc1)[N+](=O)[O-] | 93.2% (active)
